Rows were chosen to be rich in hits. Some 17% of all compounds tested hit in one or more screens of this group.
ATXN2 expr inh: ATXN2 expression inhibition; AID 1745845; Potency, µM (doses to about 57 µM), for the others: at the top dose activity change, negative = inhibition, most hits filed as inhibitors; HEK-293 ATXN2-luciferase reporter, luminescence, 24 h; actives 0.72% (n = 360,000); further: on the % scale 0 is the no-effect control and ±100 the full control effect; nearly all actives have a fitted effect of over 55% in size
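qHTS (up to 57 uM final) was run with 24 h compound exposure of reporter cells at 37 °C. Each well was multiplexed: SteadyGlo luminescence measured ATXN2-luciferase expression after a fluorogenic Gly-Phe-AFC viability readout (25 uM final).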
HepG2 viability: counter-screen for TGF-b inhibitors: cytotoxicity in HepG2 cells | AID 588856 | Potency, µM (top dose mostly 46.1 µM), for the others: at the highest dose activity change, negative = cytotoxicity, hits mostly cytotoxic | HepG2 CAGA-GFP viability, ATP luminescence, 18 h | actives 0.76% (n = 410,000)
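CellTiter-Glo luminescence gave cytotoxicity after 18 hours at 37 degrees C. The cells were HepG2 CAGA-GFP in 1% FBS DMEM, stimulated with 500 pg/mL TGF-beta after compound addition. %Activity was normalised to no-cell wells (complete cell-killing) and DMSO (no toxicity), and curves were fitted and classified.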
DT40 TDP1 no CPT: qHTS for Inhibitors of human tyrosyl-DNA phosphodiesterase 1 (TDP1): qHTS in cells in absence of CPT | DT40 Tdp1-/- hTDP1 cells, no CPT, ATP luminescence, 48 h | Potency, µM (top dose mostly 46.2 µM), without a hit: top-dose activity change, negative = growth inhibition, hits mostly inhibitors | actives 15% (n = 420,000); further: on the % scale 0 is the no-effect control and ±100 the full control effect; nearly all actives have a fitted effect of over 55% in size
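Stably hTDP1-transfected Tdp1-null chicken DT40 cells were treated with library compounds minus camptothecin and grown for at least 48 hr at 37 °C, after which cellular ATP was quantified by luminescence.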
ATXN viability: viability counter-screen for ATXN expression inhibitors; S2 cells (HEK-293 line with an ATXN2-luciferase reporter) viability, CellTiter-Fluor protease fluorescence, 24 h; Potency, µM (titrated, usually from 56.7 µM), most hits filed as cytotoxic; actives 0.49% (n = 400,000); AID 651635; further: nearly all actives have a fitted effect of over 40% in size
TDP1 cell CPT: growth inhibition of DT40 Tdp1-/-;hTDP1 cells with camptothecin (screen for TDP1 inhibitors) | chicken DT40 Tdp1-/-;hTDP1 cells + 20 nM CPT, ATP luminescence, 48 h | Potency, µM (highest dose often 46.2 µM), for inactives: top-dose activity change, negative = growth inhibition, most hits filed as inhibitors | actives 12% (n = 420,000); further: on the % scale 0 is the no-effect control and ±100 the full control effect; nearly all actives have a fitted effect of over 55% in size
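Chicken DT40 Tdp1-/- cells complemented with human TDP1, 400 cells/well, exposed to compounds plus 20 nM camptothecin for at least 48 h at 37 C; viability read as ATP content by CellTiter-Glo luminescence.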
TGFb SMAD3 inh: inhibitors of TGF-b signaling. HepG2 CAGA-GFP TGF-b/SMAD3 reporter, GFP fluorescence, 18 h; TGF-beta stimulated, 500 pg/mL final. Potency, µM (series often up to 46.1 µM), for the others: at the top dose activity, negative = inhibition, usual class: inhibitors. actives 1.2% (n = 410,000); further: on the % scale 0 is the no-effect control and ±100 the full control effect; nearly all actives have a fitted effect of over 65% in size
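Per well, imaged GFP fluorescence of HEPG2 CAGA-GFP cells gives the signal; cells get compound, then TGF-beta (500 pg/mL final), 18 h at 37 degrees C; %Activity versus -TGF-beta and +DMSO controls.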
Numbers without * were called inactive; ! = a repeat was not active; [ ] = another dose, or the depositor's remark. The call rests on the fitted dose curve; in most records, active means well fitted curve in the direction sought with a large enough effect; inconclusive means small, poorly fitted or top-dose-only effect, or another doubt; inactive means no such curve, though single readings can be large; an effect the other way counts as inactive or inconclusive. Potency means the concentration at half of the fitted maximal effect.

For COc1ccc(C2/C=C\CN(C(=O)c3ccc(C)cc3)[C@H](Cc3ccccc3)C(=O)N2Cc2ccc(F)cc2)cc1 (stereo partly drawn) the results were ATXN2 expr inh -15%, HepG2 viability -9%, DT40 TDP1 no CPT 5.8µM*, ATXN viability inconclusive, TDP1 cell CPT 4.6µM* and TGFb SMAD3 inh inconclusive.
COCCNC(=O)C1CCCN(C(=O)c2cc(C)nn2C(C)(C)C)CC1 (stereo not drawn) was read as ATXN2 expr inh 4%, HepG2 viability 3%, DT40 TDP1 no CPT 1%, ATXN viability inconclusive, TDP1 cell CPT -7% and TGFb SMAD3 inh 38%.
For C/C(=N/NC(=O)c1cccs1)c1ccc(NC(=O)COc2ccc(Cl)cc2Cl)cc1 the results were ATXN2 expr inh 13µM*, HepG2 viability 3%, DT40 TDP1 no CPT inconclusive, ATXN viability 11µM*, TDP1 cell CPT 15µM* and TGFb SMAD3 inh 1%.
COc1cc2c(cc1OC)C(COc1ccc3c(C)cc(=O)oc3c1)N(C(=O)c1ccccc1F)CC2 (stereo not drawn) was read as ATXN2 expr inh 3%, HepG2 viability 0%, DT40 TDP1 no CPT 21µM*, ATXN viability inactive, TDP1 cell CPT inconclusive and TGFb SMAD3 inh 22%.
Screening CC(C)CCNC(=O)CCCn1c(=O)c2cccn2c2ccccc21 returned HepG2 viability -16%, DT40 TDP1 no CPT inconclusive, TDP1 cell CPT inconclusive and TGFb SMAD3 inh 0%.
NC(=O)c1cnccc1C=Cc1ccccc1 was read as ATXN2 expr inh -10%, HepG2 viability -18%, DT40 TDP1 no CPT -11%, ATXN viability inactive, TDP1 cell CPT 1% and TGFb SMAD3 inh 1%.
Cc1ccc(C(=O)N2CCN(c3ccc(NC(=S)NC(=O)Cc4ccccc4)cc3)CC2)cc1 was read as ATXN2 expr inh -16%, HepG2 viability -6%, DT40 TDP1 no CPT inconclusive, ATXN viability inactive, TDP1 cell CPT 35µM* and TGFb SMAD3 inh 0%.
For COc1ccc(C2/C=C\CN([S+](=O)([O-])c3ccc4ccccc4c3)C(C)C(=O)N2Cc2ccc(F)cc2)cc1 (stereo not drawn) the results were HepG2 viability 0% and TGFb SMAD3 inh -11%.
Screening Cc1c(C)n(Cc2ccccc2)c2ccc(C(=O)NCCCN3CCOCC3)cc12 returned ATXN2 expr inh -10%, HepG2 viability -32%, DT40 TDP1 no CPT inconclusive, ATXN viability inactive, TDP1 cell CPT inconclusive and TGFb SMAD3 inh -8%.
COc1ccc(CCN2CC(C(=O)OCC(=O)c3c(N)n(CC(C)C)c(=O)n(C)c3=O)CC2=O)cc1OC (stereo not drawn) was read as HepG2 viability 0%, DT40 TDP1 no CPT 13µM*, ATXN viability inconclusive, TDP1 cell CPT 21µM* and TGFb SMAD3 inh 13%.
CCN(CC)CCOC(=O)c1ccc(NC(=O)CCCN2C(=O)S/C(=C/c3ccc(OC)cc3)C2=S)cc1 was read as ATXN2 expr inh 7.1µM*, HepG2 viability -28%, DT40 TDP1 no CPT 21µM*, ATXN viability inconclusive, TDP1 cell CPT inconclusive and TGFb SMAD3 inh -7%.
`O=[N+]([O-])c1ccc(S(=O)(=O)Nc2ccccn2)cc1` gave ATXN2 expr inh -6%, HepG2 viability 7%, DT40 TDP1 no CPT 10%, ATXN viability inactive, TDP1 cell CPT 3% and TGFb SMAD3 inh 2%.
`[O-][N+](=NC1C=Cc2ccccc21)C1C=Cc2ccccc21` (stereo not drawn) gave HepG2 viability -8%, DT40 TDP1 no CPT -16%, TDP1 cell CPT -5% and TGFb SMAD3 inh -3%.
`C[C@H]1CCCCO[C@@H](CN(C)S(=O)(=O)c2ccc(Cl)cc2)[C@@H](C)CN([C@@H](C)CO)C(=O)c2cc(NS(=O)(=O)c3ccccc3)ccc2O1` gave ATXN2 expr inh -29%, HepG2 viability -1%, DT40 TDP1 no CPT inconclusive, TDP1 cell CPT inconclusive and TGFb SMAD3 inh -2%.
CC1Cc2ccccc2N1C(=O)C1CCCN(S(=O)(=O)c2cccc3cccnc23)C1 (stereo not drawn) was read as ATXN2 expr inh inconclusive, HepG2 viability -31%, DT40 TDP1 no CPT 13µM*, ATXN viability inconclusive, TDP1 cell CPT 13µM* and TGFb SMAD3 inh -26%.
For O=C(Nc1ccc(C(F)(F)F)cc1)c1ccccc1-n1cnnn1 the results were ATXN2 expr inh -1%, HepG2 viability -1%, DT40 TDP1 no CPT 8%, ATXN viability inactive, TDP1 cell CPT -25% and TGFb SMAD3 inh 2%.
`COc1ccc(C(C)(C)C)cc1NC(=O)CCNC(=O)c1ccco1` gave ATXN2 expr inh 0%, HepG2 viability -2%, DT40 TDP1 no CPT -19%, ATXN viability inactive, TDP1 cell CPT -2% and TGFb SMAD3 inh -2%.
Cc1ccc2ncc(C(=O)Nc3cccc(C(F)(F)F)c3)c(=O)n2c1 was read as ATXN2 expr inh -5%, HepG2 viability 4%, DT40 TDP1 no CPT 2%, ATXN viability inactive, TDP1 cell CPT 0% and TGFb SMAD3 inh 7%.
`Cc1ccc(Nc2nc(N)nc(CN3CCN(Cc4ccc5c(c4)OCO5)CC3)n2)cc1Cl` gave ATXN2 expr inh -35%, HepG2 viability 11µM*, DT40 TDP1 no CPT inconclusive, ATXN viability inactive, TDP1 cell CPT inconclusive and TGFb SMAD3 inh -24%.
COC(=O)c1ccc(OCCOCCOc2cccc3ccc(C)nc23)cc1 was read as ATXN2 expr inh 41%, HepG2 viability -13%, DT40 TDP1 no CPT 23µM*, ATXN viability inactive, TDP1 cell CPT inconclusive and TGFb SMAD3 inh -2%.
`Cc1cccc(NC(NC(=O)Cc2ccccc2)C(Cl)(Cl)Cl)c1` (stereo not drawn) gave ATXN2 expr inh -10%, HepG2 viability 2%, DT40 TDP1 no CPT 21µM*, ATXN viability inactive, TDP1 cell CPT 18µM* and TGFb SMAD3 inh -29%.
For COC(=O)c1ccc(NC(=O)c2c(NCc3ccc(OC)c(OC)c3)sc3c2CCCC3)cc1 the results were ATXN2 expr inh inconclusive, HepG2 viability -26%, DT40 TDP1 no CPT 5.2µM*, TDP1 cell CPT 2.9µM* and TGFb SMAD3 inh inconclusive.
For CCOC(=O)c1cc(CC)sc1NC(=O)C1CC(=O)NN1Cc1ccccc1 (stereo not drawn) the results were ATXN2 expr inh -36%, HepG2 viability -63%, DT40 TDP1 no CPT 16µM*, ATXN viability inactive, TDP1 cell CPT inconclusive and TGFb SMAD3 inh inconclusive.
`O=C(NCC1(N2CCOCC2)CCCCC1)c1cnn(-c2nccc(-c3cccs3)n2)c1C1CC1` gave DT40 TDP1 no CPT 21µM*, ATXN viability inactive and TDP1 cell CPT inconclusive.

From PubChem
